In the library only some 7.3% were active in any assay of this set; here they are far more common.
HCV inh: qHTS Assay for Inhibitors of Hepatitis C Virus (HCV). hit rate 3.4% among 340,000. Huh7.5.1 HCVcc-Cre infection, luciferase reporter, 44 h. Potency, µM (series often up to 41.8 µM), for inactives: at the highest dose activity change, negative = inhibition, most hits filed as inhibitors; note: potency is the fitted concentration of half-maximal effect
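Reporter virus HCVcc-Cre (~0.5 moi) infects cells exposed to compound; seeding density 1,000 cells/well with 4 h settling beforehand. Luminescence, 15 sec read, taken 44 h post-infection following a 15 min RT substrate incubation.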
AmpC inh no detg: qHTS Inhibitors of AmpC Beta-Lactamase (assay without detergent) | P00811 | AmpC nitrocefin hydrolysis, absorbance 480 nm, 0.0001% Triton | Potency, µM (titrated, usually from 57.1 µM), inactives show at the highest dose activity change, negative = inhibition, usual class: inhibitors | hit rate 0.52% among 330,000 | AID 485341, 2010;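 note: potency is the fitted concentration of half-maximal effect; plate controls were no compound for no effect and no enzyme for full effect; nearly all actives have a fitted effect of over 20% in size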
Target sequence (P00811 whole entry, looked up): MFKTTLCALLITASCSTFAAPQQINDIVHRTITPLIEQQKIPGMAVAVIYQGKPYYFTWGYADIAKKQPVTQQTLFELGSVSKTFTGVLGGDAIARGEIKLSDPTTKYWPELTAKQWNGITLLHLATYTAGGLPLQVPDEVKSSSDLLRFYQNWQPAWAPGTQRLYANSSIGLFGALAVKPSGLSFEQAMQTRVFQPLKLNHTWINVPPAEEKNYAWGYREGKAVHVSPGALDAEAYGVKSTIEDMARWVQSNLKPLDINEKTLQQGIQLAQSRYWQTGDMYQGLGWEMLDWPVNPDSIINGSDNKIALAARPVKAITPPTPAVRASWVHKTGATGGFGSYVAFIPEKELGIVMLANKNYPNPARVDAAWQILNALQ
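20 mM phosphate pH 7.0 + 0.01% (detergent screen) or 0.0001% Triton X-100; 5.3 nM AmpC reagent; cpd preinc 15 min RT; nitrocefin (800 uM stock) to start; A480 q20 s × 4 min; Activity was normalised to no-enzyme and no-compound control wells.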
HCMV antiviral: qHTS Assay for inhibitors of the human cytomegalovirus (HCMV); HFF cells, HCMV-luciferase reporter, 72 h; stronger effect = lower value; activity change, negative = inhibition, % at 57.5 µM; hit rate 4.5% among 410,000; AID 1259415, 2018; in the data active = activity change below about -60%; inconclusive = no clear call, values can overlap the other calls; inactive = above about -39%
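Screen run at 2 compound doses on HFFs infected with reporter HCMV, MOI 1 PFU/cell. Luciferase activity from cell lysates at 72 h post infection gave inhibition relative to buffer-only and Salinomycin wells.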
FMDV inh: High Throughput Screening for Foot and Mouth Disease Virus Antivirals. FMDV antiviral cell-based qHTS. AID 1159524, 2015. Potency, µM (top dose mostly 57.9 µM), inactives show top-dose activity change, negative = inhibition, usual class: inhibitors. hit rate 1.2% among 410,000; calls by dose curve; tested in HEK293T cells; note: read-out not given here; potency is the fitted concentration of half-maximal effect; nearly all actives have a fitted effect of over 45% in size
AmpC detergent: qHTS Inhibitors of AmpC Beta-Lactamase (assay with detergent); hit rate 0.041% among 370,000; Potency, µM (series often up to 114 µM), for inactives: top-dose activity change, negative = inhibition, actives largely listed as inhibitors; AmpC hydrolysis of nitrocefin, absorbance 480 nm, 0.01% Triton; AID 485294, 2010;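 note: potency is the fitted concentration of half-maximal effect; 0% = no-compound wells and -100% = no-enzyme wells; nearly all actives have a fitted effect of over 25% in size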
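AmpC (5.3 nM in the dispensed reagent) in 20 mM phosphate pH 7.0 with 0.01% (detergent screen) or 0.0001% Triton X-100 was preincubated with compounds for 15 min at room temperature. Nitrocefin was then added from an 800 uM solution, and hydrolysis was followed at 480 nm.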
* marks the source's active call; other numbers are inactive results; u = inconclusive; x = no result given; [ ] = dose if it differs, or a comment. Unless noted, calls come from the whole dose curve; as a rule, active = well fitted curve in the direction sought with a large enough effect; inconclusive = small, poorly fitted or top-dose-only effect, or another doubt; inactive = no such curve, though single readings can be large; an effect the other way counts as inactive or inconclusive. Unless noted, % is set by controls: 0 for no effect and ±100 for the full control effect.

SMILES	HCV inh	AmpC inh no detg	HCMV antiviral	FMDV inh	AmpC detergent
COc1ccc(/C=C(\NC(=O)c2ccc(C)cc2)C(=O)Nc2ccc(C(=O)O)cc2)cc1	2.5%	9.9%	-8.5	30.8%	1.1%
Cc1cc(C(=O)CSc2ccc(F)cc2)cc(C)c1OC(=S)N(C)C	u	-18.7%	-92.2*	0.794µM*	-11.1%
COc1ccccc1-c1cc(C(F)(F)F)n2ncc(C(=O)N3CCc4ccccc4C3)c2n1	11.2µM*	0.1%	-13.4	-29.0%	-0.1%
COc1ccc(/C=N/Nc2cc(N3CCCC3)nc(N3CCCC3)n2)cc1	7.08µM*	-2.9%	-76.1*	u	8.5%
CCOC(=O)c1c(C)n(C)c2cc(Br)c(C(=O)OC)cc12	10µM*	66.0%	11.2	-18.2%	-10.0%
C(#Cc1ccccc1)C[N+]1(CC#Cc2ccccc2)CCCCC1	u	-13.5%	-62.3*	u	-12.0%
CCc1cccc(C)c1NC(=O)CSc1nnc(C)o1	9.1%	-11.6%	8.1	-4.4%	0.5%
COC(=O)c1cn(CC(C)n2c(=O)c3ccccc3n2Cc2cc(C(C)C)no2)nn1 (stereo unspecified)	x	x	14.1	-16.4%	x
Cc1cccc(N2CCN(C(=O)C3(S(=O)(=O)c4ccc(Cl)cc4)CC3)CC2)c1C	u	-27.2%	u	-15.4%	2.1%
COc1ccc(-c2ccc(C(=O)N3CCc4c(cnc(C)c4CNS(=O)(=O)N(C)C)C3)o2)cc1	x	x	x	-0.4%	x
COc1cc(/C=N/NC(=O)C(=O)/C=C2\NC3(CCCC3)Cc3ccccc32)ccc1O	u	-39.6%	6.5	u	-15.4%
COCc1c(C(=O)NC2CCCC2)cnn1-c1nccc(-c2ccco2)n1	x	x	x	17.8%	x
CCCC1/C(=N/O)CC(c2ccccc2)NC1c1ccccc1 (stereo unspecified)	-13.5%	-18.4%	-101.2*	u	3.2%
O=C(Nc1ccccc1)c1ccc(Cl)c(S(=O)(=O)Nc2ccccc2)c1	x	x	33.4	68.6%	0.0%
CSc1ncccc1C(=O)N1CCN(S(=O)(=O)c2ccccc2)CC1	20.1%	-0.8%	u	-5.6%	u
COc1ccc(C)c2sc(N(CCCN(C)C)C(=O)c3ccc(S(=O)(=O)N4CCc5ccccc5C4)cc3)nc12	u	x	-97.8*	u	x
CC(C)CNC(=O)C(C)(C)n1cc(NC(=O)COCc2ccccc2)cn1	x	x	4.3	x	x
COc1ccc(S(=O)(=O)Nc2ccc3c(c2)CCCN3S(=O)(=O)c2ccc(C)cc2)cc1F	x	x	-63.9*	-11.7%	9.5%
O=C(Nc1ccccc1)Nc1ccccc1	u	x	0.4	63.5%	x
O=C1NC(=Nc2ccc(Cl)cc2)/C(=C/c2ccco2)S1	u	-48.2%	-80.0*	48.2%	-18.1%
COc1ccc(/C=N/Nc2cc(C)nc(-n3nc(C)cc3C)n2)cc1	u	140.2%	-98.6*	31.6µM*	u
CS(=O)(=O)N1CCc2cc(S(=O)(=O)NCCNS(=O)(=O)c3ccc4c(c3)CCN4S(C)(=O)=O)ccc21	2.4%	-0.3%[11.4 µM]	-21.5	25.7%	u
CCn1cc(C(=O)NCCCOC(C)C)c(=O)c2cc(S(=O)(=O)N3CCc4ccccc4C3)ccc21	x	x	-26.6	1.5%	5.9%
COc1ccc2c(c1)-c1nc(/N=C/c3ccc(O)c(OC)c3)sc1CC2	11.2µM*	-19.9%	x	1.8%	-16.6%
COc1cc(NC(=O)C2CC(=O)N(Cc3ccco3)C2)c(OC)cc1Cl (stereo unspecified)	2.7%	2.9%	61.7	-1.5%	0.9%
Cc1ccccc1NC(=O)C1CCN(S(=O)(=O)c2ccccc2)CC1	x	x	-77.6*	-9.7%	9.7%
COc1ccc(C(=O)COC(=O)C2COc3ccccc3O2)cc1F (stereo unspecified)	-20.0%	-11.6%	11.0	2.2%	x
